Compounds with a hit are over-represented: about 19% of the library has one in this group of screens.
KB-V1 cytotox: KB-V1 MDR subline cytotoxicity; KB-V1 MDR cells viability, CellTiter-Glo, 72 h; Potency, µM (top dose mostly 46.1 µM), usual class: cytotoxic; 400,000 compounds, 3.4% hits; AID 1347076; note: nearly all actives have a fitted effect of over 60% in size
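Cytotoxicity via CellTiter-Glo luminescence after 72 h compound exposure at 37 degrees C. Cells: drug-selected KB-V1 line, DMEM phenol-red free plus 10% FBS. Compounds tested at multiple concentrations; normalized data fitted to concentration-effect curves.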
HT1080-NT tox: kills 2HG-producing HT-1080-NT fibrosarcoma cells; HT-1080-NT fibrosarcoma viability, CellTiter-Glo ATP luminescence, 48 h; Potency, µM (top dose mostly 46.1 µM), inactives show top-dose activity, negative = less viability, most hits filed as cytotoxic; 360,000 compounds, 1.6% hits; AID 686970;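 note: NT is the 2HG producing partner of a matched IDH1 knockdown line; 0% = DMSO-treated cells and -100% = media-only wells without cells; nearly all actives have a fitted effect of over 55% in size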
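Viability of the 2HG-overproducing fibrosarcoma line after 48 hours of compound exposure at 37 degrees C was determined by luminescence with CellTiter-Glo, and concentration-effect curves were then fitted and categorized.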
KB-3-1 tox: KB-3-1 parental cell cytotoxicity; 400,000 compounds, 1.4% hits; KB-3-1 viability, CellTiter-Glo ATP luminescence, 72 h; Potency, µM (doses to about 46.1 µM), usual class: cytotoxic; note: nearly all actives have a fitted effect of over 60% in size
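Cytotoxicity measured as CellTiter-Glo luminescence after 72 h at 37 C. Compound titrations were pinned onto drug-naive KB-3-1 parental adenocarcinoma cells grown in DMEM with 10% FBS, and normalized data fitted to concentration-response curves.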
DT40 TDP1 no CPT: qHTS for Inhibitors of human tyrosyl-DNA phosphodiesterase 1 (TDP1): qHTS in cells in absence of CPT; DT40 Tdp1-/- hTDP1 cells, no CPT, ATP luminescence, 48 h; Potency, µM (top dose mostly 46.2 µM), for inactives: at the highest dose activity change, negative = growth inhibition, actives largely listed as inhibitors; 420,000 compounds, 15% hits; AID 686978, 2013; note: nearly all actives have a fitted effect of over 55% in size
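Stably hTDP1-transfected Tdp1-null chicken DT40 cells were treated with library compounds minus camptothecin and grown for at least 48 hr at 37 °C, after which cellular ATP was quantified by luminescence.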
TDP1 cell CPT: growth inhibition of DT40 Tdp1-/-;hTDP1 cells with camptothecin (screen for TDP1 inhibitors); AID 686979; 420,000 compounds, 12% hits; Potency, µM (titrated, usually from 46.2 µM), without a hit: at the top dose activity change, negative = growth inhibition, hits mostly inhibitors; chicken DT40 Tdp1-/-;hTDP1 cells + 20 nM CPT, ATP luminescence, 48 h; note: nearly all actives have a fitted effect of over 55% in size
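Cell growth measured by CellTiter-Glo luminescence after a minimum 48 h, 37 C compound exposure with 20 nM CPT in Tdp1-knockout DT40 cells stably expressing hTDP1, seeded 400/well; qHTS titration format.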
HT1080 IDH1KD tx: kills HT-1080 cells with IDH1 knockdown; AID 686971; 360,000 compounds, 2% hits; HT-1080 IDH1 knockdown viability, ATP luminescence, 48 h; Potency, µM (doses to about 46.1 µM), for inactives: at the highest dose activity, negative = toxicity, usual class: cytotoxic;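 note: 0% = DMSO wells and -100% = cell-free medium wells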
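% activity derives from luminescence (CellTiter-Glo), normalised to DMSO and no-cell wells. HT-1080-IDH1KD cells, 750/well, had 48 h compound exposure at 37 °C.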
* = called active by the depositor; i = inactive; u = inconclusive; x = not tested or not shown; [ ] = dose if it differs, or a comment. Calls come from the whole dose curve; as a rule, active = well fitted curve in the direction sought with a large enough effect; inconclusive = small, poorly fitted or top-dose-only effect, or another doubt; inactive = no such curve, though single readings can be large; an effect the other way counts as inactive or inconclusive. Unless noted, % is set by controls: 0 for no effect and ±100 for the full control effect; potency is the fitted concentration of half-maximal effect.

SMILES	KB-V1 cytotox	HT1080-NT tox	KB-3-1 tox	DT40 TDP1 no CPT	TDP1 cell CPT	HT1080 IDH1KD tx
CCN1C(=NCc2ccc(OC)cc2)N[C@@H](c2ccccc2)[C@H](C(=O)OC)[C@H]1C	u	0%	i	u	-25%	1%
COc1ccccc1C1CCN(Cc2cccc3ccccc23)CC1	u	u	i	16µM*	u	u
Cn1c(=O)c(C(=O)NNC(=O)c2cccc(Cl)c2)c(O)c2ccccc21	u	6.5µM*	i	13µM*	18µM*	9.2µM*
CCc1ccc(NC(=O)C2=C(C)C(=O)OC23CCCCC3)cc1	x	x	x	16µM*	16µM*	x
COc1ccc2c(c1OC)C(=O)OC2N1C(=O)CC[C@H]1C(=O)Nc1ccc(F)cc1F (stereo partly drawn)	i	1%	i	-4%	-5%	0%
CSCCC1NC(=O)C(C(C)=NNC(N)=O)=C1O (stereo not drawn)	i	12%	i	16µM*	u	20%
CCN1CCN(C(=O)c2ccc(Sc3ccccc3Cl)c([N+](=O)[O-])c2)CC1	13µM*	-7%	i	u	u	-3%
COc1ccc(CCNC(=O)c2ccc(-n3c(C)cc4c3CCC(C)C4)cc2)cc1OC (stereo not drawn)	i	x	i	21µM*	u	x
Cn1c(=O)c2c(nc(N/N=C/c3cccs3)n2Cc2ccccc2)n(C)c1=O	u	5%	u	23µM*	u	7%
O=C(O)Cc1sc(Nc2ccccc2Cl)nc1-c1ccccc1	u	x	i	-16%	-10%	x
Cc1c2cnn(-c3ccccc3)c(=O)c2c(C)n1CC(=O)NCc1ccc(Cl)cc1	i	x	i	-19%	-26%	x
O=C(O)C1CCCCN1S(=O)(=O)c1ccccc1 (stereo not drawn)	u	-3%	i	4%	2%	0%
CCn1c(SCc2ccc(C#N)cc2)nnc1-c1ccc(S(=O)(=O)N2CCCCC2)cc1	i	-22%	u	u	15µM*	-4%
CC(C)(C)c1cc(NC(=O)CCl)n(-c2ccccc2)n1	u	u	u	21µM*	u	u
N#Cc1c(NC(=O)C2CC(c3ccccc3Cl)=NO2)sc2c1CCC2 (stereo not drawn)	26µM*	-2%	i	-18%	4%	0%
S=C(Nc1ccccc1Cl)N1CCCC(c2ccccc2)=N1	u	-17%	i	29µM*	u	-20%
COc1ccc(C(=O)c2ccc3oc(-c4ccc(OC)cc4)c(-c4ccc(O)cc4)c3c2)cc1	u	9%	18µM*	9.2µM*	u	5%
COc1cccc(-c2cc3c(c(OC)c2)OCCN(Cc2cccn2-c2ccccn2)C3)c1	x	x	x	-7%	18%[9.04 µM]	x
CCS(=O)(=O)c1ncc(Cl)c(C(=O)Nc2ccc(S(=O)(=O)N3CCC(C)CC3)cc2)n1	10µM*	2.9µM*	u	2.6µM*	1.8µM*	3.7µM*
CC(C)(C)S(=O)N1Cc2cc(C(=O)NCc3ccc(Oc4ccccc4)cc3)nc(-c3cccc(-c4cc5ccccc5o4)c3)c2[C@@H]1CCO (stereo partly drawn)	u	23µM*	u	u	u	u
O=c1c(-c2ccc(Cl)cc2)nc2cnc(N3CCOCC3)nc2n1C1CC1	x	x	x	12%	-4%	x
COc1ccccc1N(CC(=O)NC(C)(C)C)S(=O)(=O)c1cccs1	i	1%	i	u	u	-1%
COc1ccc(Oc2c(C)oc3cc(OC(=O)N4CCOCC4)ccc3c2=O)cc1	i	-3%	i	-10%	-1%	26%
CC1CCCN(S(=O)(=O)c2ccc3c(c2)c(=O)nc2ccccn23)C1 (stereo not drawn)	u	-6%	i	u	u	-4%
CCN(C(=O)CSc1nc2scc(-c3ccccc3)c2c(=O)n1C)C1CCS(=O)(=O)C1 (stereo not drawn)	i	-2%[9.24 µM]	i	7%	-23%	0%
SMILES	KB-V1 cytotox	HT1080-NT tox	KB-3-1 tox	DT40 TDP1 no CPT	TDP1 cell CPT	HT1080 IDH1KD tx
CCCCCCOC(=O)/C=C/c1c(C)[nH]c(=O)[nH]c1=O	i	-7%	i	4.6µM*	u	-8%
O=C1NC[C@@H](CCCCN2CCN(CCC3CCCCC3)C(=O)C2=O)N(CC2CCCCC2)C1=O	i	13%	i	-10%	4%	2%
COc1cc(/C=C(/C#N)c2ccc(F)cc2)ccc1OCc1ccc(C(=O)O)o1	i	u	i	-1%	-2%	u
N#CC1=C(N)OC2=C(CC/C2=C\c2ccccc2Cl)C1c1ccccc1Cl (stereo not drawn)	u	1%	i	21µM*	u	4%
O=S(=O)(NCCCCCNS(=O)(=O)c1c(F)cccc1F)c1ccc2c(c1)OCCO2	i	x	i	x	x	x
CCN(c1ccccc1)S(=O)(=O)c1ccc(Oc2ccc(C(C)=O)cc2OC)nc1	u	-1%	i	16µM*	u	-10%
Cc1cccc(NC(=O)CSc2nc(C3CC3)nc3ccccc23)c1	i	-8%	i	u	u	-22%
CCN(CC)CC(O)Cn1c2ccccc2c2ccccc21 (stereo not drawn)	i	-22%	i	u	-4%	-17%
C/C(Cc1ccccc1)=N\NC(=O)CNC(=O)COc1ccccc1	i	-4%	i	2%	20%	-1%
O=C(CSc1cccc[n+]1[O-])Nc1cccc(Oc2ccccc2)c1	u	-8%	i	-9%	-5%	-13%
Cc1ccc(C)c(NC(=O)c2cc3ccccc3o2)c1	i	2%	i	-28%	-2%	1%

Screens deposited in PubChem BioAssay by National Center for Advancing Translational Sciences (NCATS).
